From the supplement of paper PMC11417369
Over roughly 25,000 sequences, “ln(normalized median fluorescence intensity)” has its median near 9.3; the highest 2% begin near 10. The sample as a whole holds a higher share of the highest values than the screen did.

These sequences were tested on PF3D7_0420300 AP2 domain 1 (GST-tagged) (assay: gcPBM binding intensity (ln(normalized median fluorescence intensity)); higher = stronger DNA binding).
How it was run: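 Probes on an Agilent 4 × 180k array were primer-extended, double-stranded and 36 bp long, taken from intergenic genomic regions, with negative controls added. GST-tagged P. falciparum DNA-binding domains from E. coli, about 25 μg on average, were applied to the array for 1 h in 1× PBS containing 1% milk, 0.2 mg/ml BSA, 0.5% salmon testes DNA and 0.03% Triton X-100. Binding intensity, obtained after Alexa488 anti-GST antibody detection and a 488 nm scan, is the highest Masliner-normalised natural-log median intensity across replicate spots of either probe orientation.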

| Sequence | gcPBM binding intensity (ln) |
| --- | --- |
| AATAGTAAAAGATATACACACACCAAAAAATATAAT [CACACA_site5293] | 9.99 |
| TATGATTTTTATATATGTACGTATGGTGTTTTACAA [XGTACX_site6100] | 9.21 |
| TATATACGCAAACACACACACACATACACCCACATA [CACACA_site1724] | 10.2 |
| TTTTTATATTTTATTAGTACTTATTATATATATAAT [XGTACX_site4900] | 9.26 |
| TATATATATATGTGTATACACACCTGATAAAGGTAT [CACACA_site2653] | 9.42 |
| ATATATATATATAACACACGCAAAAAAATTAAATAA [CACACA_site1400] | 9.69 |
| AACATACATAGACACACACACACACGCACACGCACA [CACACA_site6373] | 10.3 |
| TATATATATATATATACACACATATATATAAATATA [CACACA_site2035] | 9.2 |
| TATATATATAGACACACACACATATAAATAAATAAA [CACACA_site444] | 10.1 |
| AAAACAAATAGACACGCACACAAAAAAAAAAAAAAA [CACACA_site801] | 9.33 |
| AAATAGATAAACTAAACACACAAAAAAAAAAAAAAT [CACACA_site1179] | 9.84 |
| ATATAAGAAAAGCACACACACACAAAAAAAAAAAAA [CACACA_site2827] | 10.1 |
| ATAAATACTAAAAATGAAATATAGAAAATAGCAATA [CACACA_negctrl_site501] | 9.61 |
| TATTTTTCCATATGCACACACACCGTATATATAATA [CACACA_site1127] | 10 |
| AAAAAAAAAAAAAAAACACACATACACGCACGCACA [CACACA_site7569] | 9.72 |
| AACATTATAAGACACACACACACATATATAAATATA [CACACA_site6622] | 10.3 |
| AAAATAAAATAAAATACACACATACATACATACAAA [CACACA_site5366] | 9.95 |
| TGTATAATAAGGAAGAGTACAAGTAAATACACACAT [XGTACX_site2084] | 9.87 |
| ACCTACATAACATACACACGCATATATATAATTTTA [CACACA_site2847] | 9.64 |
| AGATATCTTGTGAAATAAAAAAAATAATTGCTTATA [CACACA_negctrl_site798] | 8.94 |
| AAAAAATACAAACACACACACACACCCATATATATA [CACACA_site3560] | 10.2 |
| ATAATATAGAAACACACACACATATATATATACATT [CACACA_site555] | 10.2 |
| AAAAAACACAGACACACACACATATACATACATACA [CACACA_site2666] | 10.2 |

| Sequence | gcPBM binding intensity (ln) |
| --- | --- |
| CACAAATATATACATACACACATATATACGCATATA [CACACA_site395] | 9.72 |
| AAAAAAAAAAAAAAAACACACATACACCCAGACACA [CACACA_site5807] | 9.6 |
| AAGAGAAAAATATATACACACACATAAATATATACA [CACACA_site8573] | 9.96 |
| TAAATACAGACATATACACACATATATATATATATA [CACACA_site4382] | 9.28 |
| ATAAAAAGGAAACACACACACACACCCATATATATA [CACACA_site904] | 10.2 |
| TAAAGAAATAAATACATACACACATATATATATATA [CACACA_site3363] | 9.46 |
| TATAAAAATAAGCACACACACAAATATATATTTATT [CACACA_site922] | 10.1 |
| CACACCCACAGACACACACACACATATATAATATAT [CACACA_site594] | 10.2 |
| AAAAAGAAAATATATACACACCAAAAAAAAAAAAAA [CACACA_site5698] | 9.46 |
| CAAAAGAAGGTAAACACACACACACCCATACAAAAA [CACACA_site3765] | 10.1 |
| CACCCACTAATAAACACACACATATATATATATATA [CACACA_site389] | 9.62 |
| AGATATAAGAAAAGCACACACACACCCAAAAAAAAA [CACACA_site2826] | 10.2 |
| AAAAAAAAAAAACATACACACAAATAAATACATACA [CACACA_site6073] | 9.9 |
| GATAAATTAAAACACACACACATATATATATATATA [CACACA_site3962] | 9.67 |
| ACAGAAAAAAAACACACACACATAATATACATACAT [CACACA_site1932] | 10.2 |
| CAAAAAAACAAACACACACACACACCGATATATATA [CACACA_site9218] | 10.2 |
| AATGAACTCACGAGCACACACACACCGATATATATA [CACACA_site4710] | 10 |
| TTAAAAAAAAAACACACACACATACCCATATATATA [CACACA_site5768] | 9.97 |
| TGCACAAAATTATGCACACACCTAAAATTAATTTTT [CACACA_site5596] | 9.46 |
| TACATATATATAAATACACACACACCCACCTTATAA [CACACA_site9346] | 10.1 |
| ACATATTCATATGGAAGTACGATAATGTAGTCATAT [XGTACX_site7080] | 9.37 |
| TTACAAATAATTTGTTGTACGCTTTTTTTCTTTTTT [XGTACX_site7199] | 9.48 |
| AAAAAAAACAAATACACACGCACACCGAAAAAAAAA [CACACA_site803] | 10 |
